Assay results taken from PubChem BioAssay (NCI).
Compounds without any hit were thinned out: in the full panel of roughly 79,000, 15% have a hit. Calls of active or inactive are those of the source. Rule as the data show it: active = growth inhibition above about 70%; inactive = the rest. Residues, ends and D or L forms follow the SMILES beside them. *: point of attachment. CH2Cl = ClC*

Experiments:
[1] = NCI Yeast Anticancer Drug Screen. Data for the mlh1 strain (AID 171);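 also: 0% = growth of vehicle-treated control cultures of the same strain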; settings: S. cerevisiae mlh1 strain growth inhibition, hits give high values
How it was run: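 Compounds are applied to a genetically altered yeast strain, and its growth is compared with that of vehicle-treated cultures to give percent inhibition.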

[2] = NCI Yeast Anticancer Drug Screen. Data for the sgs1 strain (AID 173);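 also: 0% = growth of vehicle-only control cultures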; settings: S. cerevisiae sgs1 mutant, hits give high values
How it was run: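 Compounds applied to genetically altered yeast; growth compared with vehicle-treated cultures to give % inhibition.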

[3] = NCI Yeast Anticancer Drug Screen. Data for the mlh1 rad18 strain (AID 175); settings: S. cerevisiae mlh1 rad18 strain growth inhibition, hits give high values
How it was run: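 Cells of a genetically altered yeast strain, deficient in DNA damage repair, were treated with compound. Their growth was then compared with that of vehicle-treated cultures to give inhibition.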

[4] = NCI Yeast Anticancer Drug Screen. Data for the rad18 strain (AID 177); settings: S. cerevisiae rad18 mutant growth inhibition, hits give high values
How it was run: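 Compounds are applied to a repair-deficient yeast strain, and growth is compared with that of vehicle-treated cultures to give percent inhibition.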

[5] = NCI Yeast Anticancer Drug Screen. Data for the rad52 strain (AID 147);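 also: 0% = growth of vehicle-treated control cultures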; settings: S. cerevisiae rad52 mutant growth inhibition, hits give high values
How it was run: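 DNA repair-defective yeast; compound exposure; growth scored against vehicle controls.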

[6] = NCI Yeast Anticancer Drug Screen. Data for the wt1 strain (AID 149);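 also: 0% = growth of vehicle-treated wt1 cultures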; settings: S. cerevisiae wt1 strain (SPY 50644) growth inhibition, hits give high values
How it was run: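 Vehicle-normalised growth inhibition; strain wt1; compound exposure.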

[7] = NCI Yeast Anticancer Drug Screen. Data for the rad50EPP+ strain (AID 151);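 also: 0% = growth of vehicle-treated control cultures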; settings: S. cerevisiae rad50 mutant strain, hits give high values
How it was run: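 rad50EPP+ yeast treated with test compounds. Readout: growth vs vehicle control.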

[8] = NCI Yeast Anticancer Drug Screen. Data for the mgt1 strain (AID 153); settings: S. cerevisiae mgt1 mutant growth inhibition, hits give high values
How it was run: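 Growth inhibition relative to vehicle controls was scored for the mgt1 yeast strain after compound exposure.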

[9] = NCI Yeast Anticancer Drug Screen. Data for the rad50 strain (AID 155);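 also: 0% = growth of vehicle-only cultures of the same strain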; settings: S. cerevisiae rad50 strain growth inhibition, hits give high values
How it was run: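 A DNA repair-deficient yeast mutant serves as the test organism; compound-induced growth inhibition is calculated against vehicle-treated cells.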

[10] = NCI Yeast Anticancer Drug Screen. Data for the mec2-1 strain (AID 157); settings: S. cerevisiae mec2-1 strain, hits give high values
How it was run: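 Growth inhibition is read against vehicle-treated controls after compound exposure of the mec2-1 yeast strain, which is defective in DNA damage repair or cell cycle control.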

[11] = NCI Yeast Anticancer Drug Screen. Data for the rad14 strain (AID 159);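 also: 0% = growth of vehicle-treated control cultures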; settings: S. cerevisiae rad14 strain growth inhibition, hits give high values
How it was run: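 Vehicle-treated cultures served as the baseline for growth inhibition of a DNA repair-mutant yeast strain exposed to each compound.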

[12] = NCI Yeast Anticancer Drug Screen. Data for the sgs1 mgt1 strain (AID 161);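 also: 0% = growth of cultures given vehicle only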; settings: S. cerevisiae sgs1 mgt1 strain, at 50.0 µM, hits give high values
How it was run: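 Yeast cells carrying a defined DNA-repair defect were exposed to test compounds. Growth inhibition was measured relative to vehicle-treated controls.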

[13] = NCI Yeast Anticancer Drug Screen. Data for the CLN2oe strain (AID 163);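 also: 0% = growth of vehicle-only control cultures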; settings: S. cerevisiae CLN2oe strain, hits give high values
How it was run: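 Compound-treated yeast; growth vs vehicle ctrl = % inhibition. Genetically altered strain (cell-cycle control).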

[14] = NCI Yeast Anticancer Drug Screen. Data for the cln2 rad14 strain (AID 165);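 also: 0% = growth equal to vehicle treated cultures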; settings: S. cerevisiae cln2 rad14 strain, at 50.0 µM, hits give high values
How it was run: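 Growth inhibition, relative to vehicle-treated controls, is the read-out. The test organism is a yeast strain with defined genetic alterations, cln2 rad14.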

[15] = NCI Yeast Anticancer Drug Screen. Data for the bub3 strain (AID 167); settings: S. cerevisiae bub3 mutant strain, hits give high values
How it was run: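 Inhibition values come from growth of compound-treated mutant yeast normalised to vehicle-treated controls.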

[16] = NCI Yeast Anticancer Drug Screen. Data for the wt2 strain (AID 169);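 also: 0% = growth of vehicle-treated yeast cultures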; settings: S. cerevisiae wt2 strain growth inhibition, hits give high values
How it was run: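 Compound exposure of yeast; growth compared with vehicle controls; inhibition reported.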

Measured: growth inhibition

O=c1ccc(N=Nc2ccccc2)ccc1O
inactive: [1]; at 1.2 µM 10% | [2]; at 1.2 µM 4% | [2]; at 3.7 µM 62% | [3]; at 5.0 µM (retest, dose inferred, filed as 0.5) 59% | [4]; at 1.2 µM 9% | [4]; at 3.7 µM 64%
active: [1]; at 3.7 µM 90% | [1]; at 11.0 µM 98% | [1]; at 33.0 µM 99% | [1]; at 100.0 µM 99% | [2]; at 11.0 µM 97% | [2]; at 33.0 µM 99% | [2]; at 100.0 µM 98% | [3]; at 50.0 µM (retest, dose inferred, filed as 5.0) 99% | [3]; at 50.0 µM 98.8% | [4]; at 11.0 µM 97% | [4]; at 33.0 µM 99% | [4]; at 100.0 µM 98%

CC(=O)NC(CC(C)C)C(=O)NC(Cc1ccccc1)C(=O)CCl (stereo not drawn) (Ac-Leu-Phe-CH2Cl; configuration not given here)
inactive: [5]; at 1.2 µM -3% | [5]; at 3.7 µM 1% | [5]; at 11.0 µM 9% | [5]; at 33.0 µM 27% | [6]; at 1.2 µM -2% | [6]; at 3.7 µM -5% | [6]; at 11.0 µM -5% | [6]; at 33.0 µM -4% | [6]; at 100.0 µM 37% | [7]; at 1.2 µM -3% | [7]; at 3.7 µM -4% | [7]; at 11.0 µM -1% | [7]; at 33.0 µM 9% | [7]; at 100.0 µM 52% | [8]; at 1.2 µM -5% | [8]; at 3.7 µM -5% | [8]; at 11.0 µM -6% | [8]; at 33.0 µM -2% | [9]; at 1.2 µM -3% | [9]; at 3.7 µM 1% | [9]; at 11.0 µM 6% | [9]; at 33.0 µM 25% | [9]; at 50.0 µM 7.1% | [10]; at 1.2 µM -4% | [10]; at 3.7 µM 0% | [10]; at 11.0 µM 3% | [10]; at 33.0 µM 21% | [10]; at 50.0 µM 33.4% | [11]; at 1.2 µM -5% | [11]; at 3.7 µM -4% | [11]; at 11.0 µM -2% | [11]; at 33.0 µM 3% | [11]; at 100.0 µM 36% | [12] 46.9% | [13]; at 1.2 µM -8% | [13]; at 3.7 µM -7% | [13]; at 11.0 µM -8% | [13]; at 33.0 µM -2% | [13]; at 100.0 µM 51% | [14] -31.9% | [15]; at 1.2 µM -1% | [15]; at 3.7 µM -2% | [15]; at 11.0 µM -4% | [15]; at 33.0 µM 6% | [15]; at 50.0 µM 53.7% | [16]; at 1.2 µM -4% | [16]; at 3.7 µM -3% | [16]; at 11.0 µM -2% | [16]; at 33.0 µM -1% | [1]; at 1.2 µM -4% | [1]; at 3.7 µM -3% | [1]; at 11.0 µM -1% | [1]; at 33.0 µM 5% | [2]; at 1.2 µM -3% | [2]; at 3.7 µM -4% | [2]; at 11.0 µM 1% | [2]; at 33.0 µM 15% | [3]; at 50.0 µM 40.3% | [4]; at 1.2 µM -3% | [4]; at 3.7 µM -2% | [4]; at 11.0 µM 3% | [4]; at 33.0 µM 9%
active: [5]; at 100.0 µM 74% | [8]; at 100.0 µM 83% | [9]; at 100.0 µM 77% | [10]; at 100.0 µM 85% | [15]; at 100.0 µM 84% | [16]; at 100.0 µM 71% | [1]; at 100.0 µM 77% | [2]; at 100.0 µM 75% | [4]; at 100.0 µM 72%

Cc1cc(O)c2c(c1)C(=O)C=C(Br)C2=O
inactive: [5]; at 1.2 µM 38% | [6]; at 1.2 µM -1% | [6]; at 3.7 µM -2% | [6]; at 11.0 µM 6% | [7]; at 1.2 µM 58% | [8]; at 1.2 µM 7% | [8]; at 3.7 µM 21% | [9]; at 1.2 µM 38% | [10]; at 1.2 µM 40% | [10]; at 3.7 µM 67% | [11]; at 1.2 µM 37% | [11]; at 3.7 µM 64% | [13]; at 1.2 µM 7% | [13]; at 3.7 µM 16% | [13]; at 11.0 µM 40% | [16]; at 1.2 µM -4% | [16]; at 3.7 µM 7% | [16]; at 11.0 µM 54% | [1]; at 1.2 µM 11% | [1]; at 3.7 µM 25% | [2]; at 1.2 µM 4% | [2]; at 3.7 µM 11% | [2]; at 11.0 µM 66% | [4]; at 1.2 µM 10% | [4]; at 3.7 µM 41%
active: [5]; at 3.7 µM 76% | [5]; at 11.0 µM 98% | [5]; at 33.0 µM 98% | [5]; at 100.0 µM 94% | [6]; at 33.0 µM 98% | [6]; at 100.0 µM 96% | [7]; at 3.7 µM 88% | [7]; at 11.0 µM 99% | [7]; at 33.0 µM 99% | [7]; at 100.0 µM 95% | [8]; at 11.0 µM 72% | [8]; at 33.0 µM 98% | [8]; at 100.0 µM 97% | [9]; at 3.7 µM 71% | [9]; at 11.0 µM 97% | [9]; at 33.0 µM 99% | [9]; at 100.0 µM 94% | [10]; at 11.0 µM 94% | [10]; at 33.0 µM 99% | [10]; at 100.0 µM 98% | [11]; at 11.0 µM 97% | [11]; at 33.0 µM 99% | [11]; at 100.0 µM 96% | [13]; at 33.0 µM 99% | [13]; at 100.0 µM 97% | [15]; at 1.2 µM 88% | [15]; at 3.7 µM 86% | [15]; at 11.0 µM 98% | [15]; at 33.0 µM 92% | [15]; at 100.0 µM 98% | [16]; at 33.0 µM 99% | [16]; at 100.0 µM 97% | [1]; at 11.0 µM 71% | [1]; at 33.0 µM 99% | [1]; at 100.0 µM 98% | [2]; at 33.0 µM 99% | [2]; at 100.0 µM 96% | [4]; at 11.0 µM 95% | [4]; at 33.0 µM 98% | [4]; at 100.0 µM 94%
